Here are results for one compound from PubChem BioAssay AID2284168 (EPA ToxCast).

Activity calls are given as the source filed them. The calls were made as follows: active = hit-call score of the fitted dose curve at least 0.9, where 1 is the maximum; inactive = score below 0.9.

human Opioid Receptor delta (DOP) Agonism, OPRD1 (gene 4985), sequence (P41143 whole entry, looked up): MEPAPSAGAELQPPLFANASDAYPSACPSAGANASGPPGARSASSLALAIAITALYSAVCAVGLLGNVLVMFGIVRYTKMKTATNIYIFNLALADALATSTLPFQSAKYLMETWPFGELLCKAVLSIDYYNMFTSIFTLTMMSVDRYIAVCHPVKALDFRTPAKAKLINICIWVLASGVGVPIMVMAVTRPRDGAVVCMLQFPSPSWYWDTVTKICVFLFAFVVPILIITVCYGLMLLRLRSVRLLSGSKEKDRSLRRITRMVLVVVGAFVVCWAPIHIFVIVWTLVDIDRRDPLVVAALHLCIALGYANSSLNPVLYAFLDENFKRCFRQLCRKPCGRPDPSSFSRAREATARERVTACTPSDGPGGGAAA

The target in the experiment is human Opioid Receptor delta (DOP) Agonism, OPRD1 (gene 4985) (UniProt P41143). Description: ERF_FR_GPCR_hOPRD1: Eurofins (ERF) G Protein-Coupled Receptor (GPCR) Radioligand Binding LeadHunter Assay for human Opioid Receptor delta (DOP) Agonism. Here is the method:
ERF_FR_GPCR_hOPRD1 is a biochemical, single-readout assay that uses extracted gene-proteins in a cell-free assay. Measurements were taken 1 hour after chemical dosing in a 96-well plate. See delta (DOP) Human Opioid GPCR Binding (Agonist Radioligand) Assay, Cerep.ERF_FR_GPCR_hOPRD1 is an assay component calculated from the ERF_FR_GPCR_hOPRD1 assay. It is designed to measure radioligand binding using a type of binding reporter as detected by scintillation counting with radiometry technology.Data from the assay component ERF_FR_GPCR_hOPRD1 was analyzed at the assay endpoint, ERF_FR_GPCR_hOPRD1, in the positive analysis fitting direction relative to DMSO as the negative control and baseline of activity. Using a type of binding reporter, gain-of-signal activity can be used to understand changes in binding as they relate to gene OPRD1. To generalize the intended target to other relatable targets, this assay endpoint is annotated to the gpcr intended target family, where the subfamily is opioid.
Human cells are incubated for 60 minutes at room temprature with [3H]DADLE ligand (0.5 nM) and DPDPE as control inhibitor. Test Sample Requirements: Minimum for 1) Screen: 60 ul of 10 mM stock -OR- 1 mg (pre-weighed) for 10 uM final testing. 2) Dose Response: 90 ul of 10 mM stock -OR- 1 mg (pre-weighed) for a top concentration at 10 uM.
In the case of `O=C(/C=C/c1ccc(O)cc1)CC(=O)/C=C/c1ccc(O)cc1`, the AC50 (usually the concentration at which the activity in the assay is half-maximal) was 1.5 µM (active).
